# FBPA coupling cs = qHTS Assay for Inhibitors of Fructose-1,6-bisphosphate Aldolase from Giardia Lamblia: Coupling assay counterscreen. coupling enzyme system counterscreen, AmpLite Red fluorescence. AID 2472, 2010. activity change, negative = inhibition, % at 58.2 µM, hits read low. hit rate 0.67% among 290,000; in the data active means activity change below about -30%
#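 Compounds tested against the coupling enzymes alone at 57.5 uM final; readout was AmpLite Red fluorescence (525/598 nm) after 20 min at RT.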
# G9a inh = qHTS Assay for Inhibitors of Histone Lysine Methyltransferase G9a | Histone-lysine N-methyltransferase EHMT2 (Homo sapiens), Q96KQ7 | hit rate 8.8% among 350,000 | G9a H3K9 monomethylation, AlphaScreen, 2 h | AID 504332, 2011 | Potency, µM (series often up to 102 µM), for the others: top-dose activity, negative = inhibition, usual class: inhibitors; further: potency means the concentration at half of the fitted maximal effect; nearly all actives have a fitted effect of over 75% in size
# Target sequence (Q96KQ7 913-1193 limits assumed): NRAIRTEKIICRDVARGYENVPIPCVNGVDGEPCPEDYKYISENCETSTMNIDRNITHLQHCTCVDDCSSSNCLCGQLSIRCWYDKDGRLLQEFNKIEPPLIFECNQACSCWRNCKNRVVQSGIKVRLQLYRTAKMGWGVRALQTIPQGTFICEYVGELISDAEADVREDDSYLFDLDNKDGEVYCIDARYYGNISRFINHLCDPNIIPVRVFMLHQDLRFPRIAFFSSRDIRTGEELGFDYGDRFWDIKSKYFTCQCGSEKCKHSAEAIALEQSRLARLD
#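 Enzyme 20 nM + cpd, 15 min RT; add b-H3K9 pep 500 nM / SAM 20 uM; 2 h RT; anti-H3K9me1 Ab 0.5 ug/mL + SA donor / anti-rabbit acceptor beads 20 ug/mL each, 10 min; AlphaScreen read.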
# Tau FP inhib = qHTS for Inhibitors of Tau Fibril Formation, Fluorescence Polarization | hit rate 0.39% among 280,000 | Potency, µM (series often up to 57.7 µM), for the others: top-dose activity, negative = inhibition, hits mostly inhibitors | K18 P301L tau heparin fibrillization, Alexa594 FP, 6 h; further: potency means the concentration at half of the fitted maximal effect; nearly all actives have a fitted effect of over 55% in size
# Target sequence (P10636 561-689 P618L limits assumed): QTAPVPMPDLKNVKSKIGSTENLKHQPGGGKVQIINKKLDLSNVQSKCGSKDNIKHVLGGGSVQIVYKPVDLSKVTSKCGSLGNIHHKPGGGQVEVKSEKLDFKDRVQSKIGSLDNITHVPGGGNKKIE
#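 K18 P301L tau (15 uM unlabeled/0.24 uM Alexa 594-labeled, final) + compound + heparin 20 uM final; 100 mM NaOAc pH 7; 6 hr 37 C; ThT 30 uM final added, 1 hr RT; FP ex 555/em 632 nm.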
# Tau fluor cs = Counterscreen qHTS for Inhibitors of Tau Fibril Formation, Fluorescence Polarization; hit rate 0.93% among 280,000; Potency, µM (doses to about 57.7 µM), for inactives: at the highest dose activity change, negative = decrease; tau K18 P301L Alexa594 fluorescence, heparin fibrillization; further: potency means the concentration at half of the fitted maximal effect; nearly all actives have a fitted effect of over 55% in size
#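 Human K18 P301L tau (15 uM unlabeled plus 0.24 uM Alexa 594-labeled, final) in 100 mM sodium acetate pH 7 was mixed with compound and 20 uM heparin and incubated 6 hr at 37 C.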
# Sfp inh = qHTS Assay for Inhibitors of Bacillus subtilis Sfp phosphopantetheinyl transferase (PPTase); 4'-phosphopantetheinyl transferase ffp (Bacillus subtilis), Q9F4F7; Biochemical Sfp PPTase activity, qHTS; Potency, µM, for the others: largest response in the series, negative = inhibition, hits mostly inhibitors; hit rate 3.5% among 310,000;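 further: the enzyme is Sfp with the accession as filed and its product quenches rhodamine fluorescence; potency means the concentration at half of the fitted maximal effect; 0% = enzyme reaction without inhibitor and -100% = no enzyme wells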
#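 After 15 min at room temperature with compound, 15 nM Sfp received 5 uM rhodamine-CoA plus 12.5 uM BHQ-2-ybbR (50 mM Hepes pH 7.6, 10 mM MgCl2). Rate came from the fluorescence difference over 30 min, ex 525/em 598 nm.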
# Tau fibril ThT = qHTS for Inhibitors of Tau Fibril Formation, Thioflavin T Binding; Potency, µM (series often up to 57.4 µM), for inactives: at the highest dose activity, negative = inhibition, most hits filed as inhibitors; recombinant tau K18 P301L, heparin-induced fibrillization, ThT fluorescence; AID 1460, 2008; hit rate 2.1% among 270,000; further: potency means the concentration at half of the fitted maximal effect; nearly all actives have a fitted effect of over 55% in size
#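 Fibril formation assay: tau K18 P301L at 15 uM with trace Alexa 594 label, heparin inducer 20 uM, pH 7 sodium acetate buffer, 37 C for 6 hr; endpoint ThT signal.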
# * marks the source's active call; other numbers are inactive results; ? = inconclusive; · = no result shown; [ ] = remark or other dose. Rows were chosen to be rich in hits. Some 11% of all compounds tested hit in one or more screens of this group. Unless noted, the call rests on the fitted dose curve; in most records, active means well fitted curve in the direction sought with a large enough effect; inconclusive means small, poorly fitted or top-dose-only effect, or another doubt; inactive means no such curve, though single readings can be large; an effect the other way counts as inactive or inconclusive. Unless noted, on the % scale 0 is the no-effect control and ±100 the full control effect.
SMILES,FBPA coupling cs,G9a inh,Tau FP inhib,Tau fluor cs,Sfp inh,Tau fibril ThT
COCCCN1C(=O)C(=O)/C(=C(/O)c2ccc(C)cc2)C1/C=C/c1ccccc1 (centres undefined),1,45µM*,6%,7%,10%,-1%
O=C(COC(=O)c1ccc(S(=O)(=O)NCc2ccco2)cc1)NC1CCCCCC1,5,?,1%,-14%,56µM*,-10%
CCOC(=O)C1CCN(C(c2cc3ccc(C)cc3[nH]c2=O)c2nnnn2C2CCCCC2)CC1 (centres undefined),-4,22µM*,?,-17%,35µM*,?
O=C(CN1CCN(Cc2ccccc2Cl)CC1)N/N=C/c1ccccn1,0,50µM*,-5%,-7%,-3%,-9%
O=C(NC(=S)Nc1cccc(NC(=O)c2ccccc2)c1)c1cccc([N+](=O)[O-])c1,0,-7%[59 µM],2%,?,22%,?
CN(C)c1ccc(N=Nc2ccc(C(=O)O)cc2)cc1,0,10µM*,·,·,79µM*,·
O=S(=O)(c1cccs1)N1CN(Cc2ccco2)c2nc3ccccc3nc21,-12,40µM*,?,?,?,22µM*
O=C(NCCc1ccccc1)c1ccc2c(c1)OCCO2,·,·,·,·,16%,·
Cc1[nH][nH]c(=O)c1N=Nc1ccc(Cl)cc1,0,?,0%,-15%,14%,8.9µM*
Oc1cccc(Nc2ncnc3sc4c(c23)CCCC4)c1,·,-30%[59 µM],-8%,-5%,·,4%
COc1ccc(C2NC(Cc3ccccc3)(C(=O)O)C3C(=O)N(c4ccccc4OC)C(=O)C23)cc1 (centres undefined),7,50µM*,1%,-1%,-17%,-2%
O=C(NCc1ccccc1)C(=O)NCC(c1cccs1)S(=O)(=O)c1ccccc1 (centres undefined),·,3%[59 µM],12%,11%,·,11%
CCCCCCCCN=C(N)c1ccc(C(=O)OCC2CCCCC2)cc1,-1,·,·,·,?,·
CCc1ccc(CN2CCSCC2)cc1,3,·,·,·,-13%,·
CCOC(=O)c1[nH]c2ccc(OC)cc2c1NC(C)=O,-2,-1%,-14%,1%,-13%,5%
O=[N+]([O-])c1cc(S(=O)(=O)N2CCCC2)ccc1N/N=C1/CCCc2ccccc21,1,4.5µM*,4%,-20%,7%,?
O=C(COC(=O)C1CCN(S(=O)(=O)c2cccs2)CC1)c1ccc2c(c1)OCCO2,-1,18%,-12%,-29%,-1%,?
COc1ccc(C(=O)Nc2cc(C)c(NC(=O)c3ccccn3)cn2)cc1,-9,45µM*,·,·,-17%,·
N#Cc1ccc(NC(=O)CN2C(=O)NC3(CCCC3)C2=O)cc1,0,20%,·,·,13%,·
Cc1ccc(NC(=O)CS(=O)c2ccccc2N)c(C)c1 (centres undefined),2,40µM*,·,·,8%,·
N#Cc1ccc(/C=C/C(=O)c2ccc3c(c2)OCO3)cc1,0,-3%,5%,0%,5%,?
COc1cc(C(=O)Nc2cccc(S(=O)(=O)N3CCCC3)c2)cc(OC)c1C,-11,32µM*,-17%,?,-17%,-2%
Cc1ccc(C)n1-c1nnc(N2CCC(C(=O)Nc3ccccc3Br)CC2)s1,·,0%[59 µM],4%,-12%,·,-19%
CCCN(Cc1ccc(C)cc1)C(=O)c1ccc(CNS(=O)(=O)c2ccc(C(C)=O)cc2)cc1,·,9%[12.7 µM],·,·,·,·
CCOC(=O)[C@H]1[C@H]2COc3ccc(OC)cc3[C@@H]2N2C(=O)CN(Cc3ccc(OC)cc3)C(=O)[C@@]12C,·,3%[0.501 µM],·,·,·,·
SMILES,FBPA coupling cs,G9a inh,Tau FP inhib,Tau fluor cs,Sfp inh,Tau fibril ThT
N#CC1=C(N)NC(SCC(=O)Nc2ccccc2)=C(C#N)C12CCCC2,3,23%[59 µM],4%,?,4%,?
CC(C)CCCN1C(N(C)C)=NC[C@@H]1C,·,13%[2.33 µM],·,·,·,·
c1ccc(CCNc2ccnc3cc4ccccc4cc23)cc1,-44*,-43%[59 µM],?,-19%,?,?
C/C=C(\C)CN1CCN(c2ccccc2)CC1,-2,50µM*,4%,-15%,10%,?
N#C/C(=C\c1ccc(Cl)cc1)c1nc(-c2cc3c(ccc4ccccc43)oc2=O)cs1,·,-2%[59 µM],-5%,-6%,·,-4%
Cc1cc(C)n(CC(=O)N2CCCC(N3CCN(Cc4ccc5c(c4)OCO5)CC3)C2)n1 (centres undefined),·,79µM*,·,·,11%,·
C[C@@H](C(=O)Nc1ccc2ccccc2c1)[C@@H]1C[C@@]1(C)[C@@H](NS(=O)(=O)c1ccc(-c2ccccc2)cc1)c1ccccc1,-1,·,?,-4%,26%,11%
O=C(CSc1nc2ccccc2[nH]1)N1CCN(c2ccccc2)CC1,-1,?,-5%,-12%,2%,-13%
Cc1ccc(/C=N/n2cc(-c3ccccc3)[nH]c2=S)s1,4,?,-12%,?,32µM*,?
NS(=O)(=O)c1ccc(N/N=C/c2ccc(O)cc2O)c([N+](=O)[O-])c1,1,·,-2%,?,8%,2.2µM*
O=C(CCCc1c[nH]c2ccccc12)Nc1ccc2ccccc2c1,-3,?,?,8.9µM*[quencher],6%,?
O=c1c2[nH]c3ccccc3c2ncn1CCC1=CCCCC1,0,-16%[59 µM],-7%,-13%,27%,?
Cc1c(NC(=S)NC(NC(=O)CC(C)C)C(Cl)(Cl)Cl)c(=O)n(-c2ccccc2)n1C (centres undefined),6,?,9%,-1%,10%,-5%
Cn1c(N)c(C(=O)CSc2nn(-c3ccccc3)c(=S)s2)c(=O)n(C)c1=O,·,50µM*,·,·,·,·
COC(=O)[C@H](COC(C)(C)C)NC(=O)O[C@H]1C(=O)c2ccc(OC)cc2O[C@@H]1c1ccc2c(c1)OCO2,2,·,-3%,-8%,-7%,-3%
NS(=O)(=O)c1cccc(NC(=O)COc2ncnc3c2cnn3-c2ccccc2)c1,2,?,4%,7%,14%,6%
COc1ccc(OC)c(CNC(=O)c2ccc(NC(=O)c3nsc4ccccc34)cc2)c1,·,14%[59 µM],?,-30%,·,3%
CCCCN(C(=O)NCCCCCCNC(=O)N(CCCC)C1CCS(=O)(=O)C1)C1CCS(=O)(=O)C1 (centres undefined),·,62%,·,·,6%,·
